This note sets out measurements from PubChem BioAssay AID2315 (National Center for Advancing Translational Sciences (NCATS), 2010).

About 27,000 (9.3%) of roughly 290,000 compounds were called active. For the sample, actives were picked, then their nearest neighbours and some compounds at random. A number with no mark means an inactive call. Rule as the data show it: active = inhibition mostly above about 28% (no sharp cut-off); inactive = mostly below about 43%. Where a SMILES comes first, the peptide text is derived from it.

The assay is described as follows: A qHTS for Small Molecule Inhibitors of Shiga Toxin. Also: 0% is about no effect. Particulars: Vero cells, Shiga toxin protein synthesis inhibition reporter; at 38.7 µM, hits give high values.
With `CC(C)[C@@H](NC(=O)OC(C)(C)C)C(=O)NCC1CCC(C(=O)N[C@@H](Cc2ccccc2)C(=O)O)CC1` (stereo not given in full), the inhibition is 2.35%.

In the case of `Cc1cccc(NC(=O)NC(=S)NC(=O)c2ccccc2)c1`, the inhibition is 80.2% (active). Then `Cc1cccc(N(C(=O)Cn2nnc(-c3ccc(C)o3)n2)C(C(=O)NC2CCCC2)c2ccncc2)c1` (stereo not given), with -3.72%. For `O=C1C[C@@H](c2ccc3ccccc3c2)N1S(=O)(=O)c1ccccc1[N+](=O)[O-]`, the inhibition was -7.61%. Turning to `O=C(NCc1ccccc1Cl)c1csc2c1CCCCC2`, the inhibition was 11.2%. Then `COc1ccc(C2CC(c3cccs3)=NN2c2nc(C)c(C(C)=O)s2)cc1OC` (stereo not given), with 15.6%; and `Cc1ccc(O)c(CNc2nc3ccccc3[nH]2)c1`, with 30.6%. Then `Cc1ccc(OCc2cc(C(=O)N(C)CCc3ccccc3)no2)cc1C`, with 106% (active); and `CCCn1c(C2CCCN2c2nc(-c3ccc(OC)cc3)cs2)nc2ccccc21` (stereo not given), with 4.08%. Then `Cn1c(=O)c2sccc2n(Cc2ccc(Br)cc2)c1=O`, with 22.9%; and `Cc1cc(C)cc(C(=O)NC(CC(N)=O)c2ccc(N3CCC(N4CCCCC4)CC3)c([N+](=O)[O-])c2)c1` (stereo not given), with -3.41%; and `CC1CC(C)CN(CCCNC(=O)Cn2ncc3c([nH]c4ccccc43)c2=O)C1` (stereo not given), with -7.63%. Take `COc1ccc(OCc2cccc(C(=O)N3CCCC3)c2)cc1`: the inhibition is 147% (active).

In the case of `Cc1ccccc1CN(c1ccc(C(=O)NCC2CCCO2)cc1)S(C)(=O)=O` (stereo not given), the inhibition was -12.3%. Then `Cc1ccc(NC(=O)c2cc3ccccc3o2)cc1`, with 118% (active); and `CSc1nsc(SCC(=O)Nc2cc(C(=O)O)ccc2C)n1`, with -7.57%; and `CC(=O)Nc1ccc(NC(=S)NC(=O)/C=C/c2ccccc2)cc1`, with 5.78%. With `COc1ccc(/C(N)=N/OC(=O)CCCc2ccccc2)cc1`, the inhibition is 89.8% (active).

Take `COc1ccccc1C(=O)Nc1ccnn1C1CCN(C(=O)C(C)(C)C)CC1`: the inhibition was 20.1%. Then `CCOC(=O)CSc1nnc(-c2ccncc2)o1`, with -2.72%.

With `Cc1ccc2nc(NC(=O)C3CCN(S(=O)(=O)c4ccc5c(c4)oc(=O)n5C)CC3)sc2c1`, the inhibition is -20.5%. Then `Cc1ccc(NC(=O)NCC(c2cccnc2)N2CCOCC2)cc1` (stereo not given), with -5.81%.

On to `COc1ccc(Oc2cn[nH]c2-c2ccc(OC)cc2O)cc1`, for which the inhibition was -5.45%. As to `c1n[nH]c(NCc2ccc3c(c2)OCO3)n1`, the inhibition is -23.7%. Then `O=C(Cc1ccc(F)cc1)NC1CCCC1`, with -4.53%. Turning to `Cc1ccc(S(=O)(=O)N(C)C)cc1NC(=O)COC(=O)C1COc2ccccc2O1` (stereo not given), the inhibition was -6.06%. On to `Cc1nc2ccccc2c(-c2ccccc2)c1C(=O)c1ccccc1`, for which the inhibition is -2.44%.

On to `O=C(NCCCn1ccnc1)c1cc2c(s1)CCCC2`, for which the inhibition is -5.02%. Then `CC(=O)c1ccc(NC(=O)CCNS(=O)(=O)c2cc(Br)cnc2N)cc1`, with -8.28%. On to `CC(C)=CCCC(C)CN1CCC(n2nccc2NC(=O)c2ccccc2)CC1` (stereo not given), for which the inhibition is -5.43%. With `CC[C@H](C)[C@H](NC(=O)[C@H](Cc1cnc[nH]1)NC(=O)[C@@H](N)CCC(=O)O)C(=O)N1CCC[C@H]1C(=O)N[C@@H](C)C(=O)O` (H-EHIPA-OH) the figure was -0.529%; with `Cc1ccc(N2C(=O)C3CC3C2=O)cc1` (stereo not given), 25.6%; with `Cc1nn(Cc2ccc(Cl)cc2)c(Cl)c1/C=N/NC(=O)CNc1ccccc1F`, -6.45%. Then `Cc1cccc(N2CCN(C(=O)c3cccc(N4C(=O)C5C6C=CC(C6)C5C4=O)c3)CC2)c1C` (stereo not given), with -9.11%. Then `COc1ccc(C(=O)NCc2cn3ccccc3n2)cc1`, with 8.12%; and `O=C(CN1CCN(c2ccc(O)cc2)CC1)Nc1ccc(-c2ccccc2)cc1`, with 2.35%. Consider `O=C(COC(=O)CCC(=O)c1cccs1)NCc1ccco1`, for which the inhibition was -12.8%. Then `CC1(C)Oc2ccc3ccc(=O)oc3c2/C(=N/O)C1=O`, with -11.1%; and `Cc1cccc(NC(=S)NC(=O)c2ccc(Br)o2)c1`, with 105% (active); and `CCCN1CCC(=O)N(C(CSc2ccc(C)cc2)Cc2ccccc2)CC1` (stereo not given), with -8.43%. In the case of `O=C(COC(=O)c1ccc(O)cc1)Nc1nccs1`, the inhibition is 28%. As for `CCc1ccccc1NC(=O)c1cc(-c2ccc3c(c2)OCO3)on1`, the inhibition was 25.8%. Turning to `Cc1cc(O)c(C2(O)C(=O)Nc3ccccc32)cc1C` (stereo not given), the inhibition was -0.279%.

For `Brc1ccccc1/C=N/Nc1nc2ccccc2o1`, the inhibition is 68.5% (active).

On to `CC(=O)Nc1cc2ccc(OC(C)=O)cc2oc1=O`, for which the inhibition was -11.8%. With `COc1ccc(N2CCN(C(=O)CN3C(=O)COc4ccccc43)CC2)cc1` the figure was 23.1%; with `Cc1nn(CC(=O)Nc2nc3ccccc3s2)c(C)c1[N+](=O)[O-]`, 26.1%. Then `C/C(=N\NC(=O)c1cc(-c2ccc(O)cc2)nc2ccccc12)c1cccnc1`, with 6.02%; and `NS(=O)(=O)c1ccc(NC(=S)NNC(=O)c2cccs2)cc1`, with 107% (active). Turning to `O=C(O)CC/C(=N\NC(=O)c1ccc(F)cc1)c1ccc(Br)cc1`, the inhibition was 57.9% (active). With `CC1(C)Cc2ccccc2-c2[nH]c(=S)[nH]c(=O)c21` the figure was -5.22%; with `O=C(c1cc2ccccc2s1)N1CCN(c2ccccn2)CC1`, 9.52%; with `COc1cccc(CNC(=O)CCC2CCCN(C(=O)c3ccc(F)c(Cl)c3)C2)c1` (stereo not given), 0.606%.

In the case of `O=C(/C=C/c1cccc(C(F)(F)F)c1)N1CCN(c2ccccn2)CC1`, the inhibition was -28.6%.

Consider `CCc1nc(SCC(=O)Nc2ccccc2OC)n[nH]1`, for which the inhibition is -3.11%. Then `NS(=O)(=O)c1ccc(CCNC(=O)c2ccc(Cl)cc2[N+](=O)[O-])cc1`, with 12.8%. Then `Cn1cnnc1SCc1nnc(-c2ccccc2Br)o1`, with 58.3% (active). With `CC(C)C(=O)Nc1nnc(SCC(=O)N2C(C)CCCC2C)s1` (stereo not given) the figure was -4.35%; with `CCC(C)(C)c1ccc(Oc2ccc(NC(=O)COC(=O)C3=COCCO3)cc2)cc1`, 23.6%.

Consider `COc1ccccc1NC(=O)CN(c1ccccc1OC)S(=O)(=O)c1ccccc1`, for which the inhibition is -1.35%.

As to `CC(=O)c1cnc(-c2ccccc2)s1`, the inhibition was 59% (active). Then `COc1ccc(NC(=O)c2sc3nc(C)nc(N4CCN(c5ccccn5)CC4)c3c2C)c(OC)c1`, with -5.19%; and `CCCc1nnc(NC(=O)CCC(=O)NC2CC2)s1`, with -4.93%. With `CCOC(=O)c1c(NC(=O)c2ccc(S(=O)(=O)N(C)CC3CCCO3)cc2)sc2c1CC(C)(C)NC2(C)C` (stereo not given) the figure was -9.62%.

Consider `COc1ccc(N(CC(=O)Nc2cc(OC)ccc2OC)S(=O)(=O)c2c(C)noc2C)cc1`, for which the inhibition was -2.51%. Regarding `CCOC(=O)Cc1csc(NC(=O)C(C)(C)C)n1`, the inhibition is 86.2% (active). With `Cc1cc(Cl)c2oc(C(=O)N3CCC(O)(c4ccccc4)CC3)c(C)c2c1` the figure was 18.3%; with `COCCNc1nc(N)c([N+](=O)[O-])c(N2CCCCCC2)n1`, 6.83%; with `CC(=O)Nc1ccc(/C=N/NC(=O)c2cccs2)cc1`, 97.3% (active). For `CN(Cc1c(F)cccc1Cl)S(=O)(=O)c1cccs1`, the inhibition was 20.7%. With `CC1(C(=O)NNC(=S)NCC2CCCO2)CC1(Cl)Cl` (stereo not given) the figure was -2.83%; with `Cc1ccccc1C(=O)NC(=S)Nc1ccc(N2CCN(C(=O)c3ccccc3)CC2)cc1`, -15.7%; with `Cc1ccc(CCNC(=O)c2ccc3nc4ccccc4c(=O)n3c2)cc1`, 5.74%. As for `CCN(CC)S(=O)(=O)c1ccc(C(=O)N2CCN(C3=NS(=O)(=O)c4ccccc43)CC2)cc1`, the inhibition was 16.6%. With `Cc1cccc(OC(C)C(=O)N2CCc3ccccc3C2)c1` (stereo not given), the inhibition was -13.5%. With `Cc1nc2ccccc2cc1C(=O)N/N=C/c1ccc([N+](=O)[O-])cc1` the figure was -4.74%.

Regarding `Cc1ccc2c(CSc3nncs3)cc(=O)oc2c1`, the inhibition is 120% (active). Consider `O=C(/C=C/c1ccc([N+](=O)[O-])o1)NNC(=O)c1ccc(F)cc1`, for which the inhibition is 120% (active). As for `O=C(c1ccco1)N1CCN(c2cccc(Cl)c2)CC1`, the inhibition is 24.3% (active). Then `CCOC(=O)C(C)n1cnc2scc(-c3ccc(C)c(C)c3)c2c1=O` (stereo not given), with 2.19%. In the case of `CN(C)c1ccc(CNC(=O)CN2C(=O)COc3ccc(S(=O)(=O)N4CCCC4)cc32)cc1`, the inhibition was -2.88%. Then `COc1ccc(-c2oc3ncnc(NCCCO)c3c2-c2ccc(OC)cc2)cc1`, with -19.7%; and `Cc1cccc(C)c1NC(=O)N1CC(C)OC(C)C1` (stereo not given), with -12.3%. With `O=C(NC(=O)c1ccccc1)Nc1ccccc1O` the figure was 105% (active); with `COc1ccc(C2/C(=C(/O)c3ccc4c(c3)CC(C)O4)C(=O)C(=O)N2Cc2ccncc2)cc1` (stereo not given), 21.4%. For `COc1cc(/C=C/C(=O)OCC(=O)Nc2cccc(Oc3ccccc3)c2)ccc1O`, the inhibition was 51.6% (active). With `O=C(CN1CCCCCC1)Nc1ccc(S(=O)(=O)N2CCCCC2)cc1` the figure was -3.01%. Then `CC(=O)c1ccc(NC(=O)c2cc(-c3cccs3)on2)cc1`, with 35.3%; and `O=C(CS(=O)(=O)c1ccccc1)Nc1ccc(S(=O)(=O)Nc2ccccn2)cc1`, with -7.44%. For the molecule `CCc1ccc(NC(=O)C(=O)N/N=C(\C)CC(=O)NCCOC)cc1`, the inhibition was 63.4% (active).

On to `CCc1ccc(NC(=O)CCNS(=O)(=O)c2cccs2)cc1`, for which the inhibition is 53.4% (active). Then `CCOc1ccc(S(=O)(=O)N2CCC(C(=O)NCc3ccccn3)CC2)cc1Cl`, with 3.21%; and `CC(CC(=O)O)C(=O)c1ccc(Cl)c([N+](=O)[O-])c1` (stereo not given), with -9.51%.

Take `Cc1cc(NS(=O)(=O)c2ccc(NC(=O)C(C)Oc3cccc(C)c3C)cc2)nc(C)n1` (stereo not given): the inhibition was 1.79%. Regarding `CC(C)NS(=O)(=O)c1ccc(NC(=O)c2cccnc2)cc1`, the inhibition is -10.5%.
